CYP2C9 act: CYP2C9 (human) activation. recombinant CYP2C9, luciferin-H conversion, luminescence; hits give high values; factor 1 = untreated enzyme, 0 = blocked. 96,000 compounds, 1.4% hits. activation factor at 5 µM. P11712. AID 1024;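 active means activation factor of 2 or more for CYP2C9 at a 5 µM dose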;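 further: 0 = sulfaphenazole-blocked wells and 1 = vehicle-only wells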
CYP2C9 inh: human CYP2C9 inhibition; CYP2C9 Supersomes, luciferin-H conversion, luminescence; 96,000 compounds, 20% hits; P11712; inhibition, % at 5 µM;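 active means blocking of liver enzyme CYP2C9 beyond about 50% at 5 µM, limit read from the data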
CYP2C19 activ: cytochrome P450 2C19 (human) activation | P33261 | activation factor at 5 µM | 96,000 tested, under 10 active | recombinant CYP2C19, luciferin-H EGE luminescence; hits give high values; 0 = fully inhibited enzyme, 1 = untreated enzyme;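 active means activation factor of at least 2 at 5 µM in the primary screen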;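 further: 0 = wells with 2.5 mM tranylcypromine and 1 = vehicle-only wells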
Target sequence (P33261 whole entry, looked up): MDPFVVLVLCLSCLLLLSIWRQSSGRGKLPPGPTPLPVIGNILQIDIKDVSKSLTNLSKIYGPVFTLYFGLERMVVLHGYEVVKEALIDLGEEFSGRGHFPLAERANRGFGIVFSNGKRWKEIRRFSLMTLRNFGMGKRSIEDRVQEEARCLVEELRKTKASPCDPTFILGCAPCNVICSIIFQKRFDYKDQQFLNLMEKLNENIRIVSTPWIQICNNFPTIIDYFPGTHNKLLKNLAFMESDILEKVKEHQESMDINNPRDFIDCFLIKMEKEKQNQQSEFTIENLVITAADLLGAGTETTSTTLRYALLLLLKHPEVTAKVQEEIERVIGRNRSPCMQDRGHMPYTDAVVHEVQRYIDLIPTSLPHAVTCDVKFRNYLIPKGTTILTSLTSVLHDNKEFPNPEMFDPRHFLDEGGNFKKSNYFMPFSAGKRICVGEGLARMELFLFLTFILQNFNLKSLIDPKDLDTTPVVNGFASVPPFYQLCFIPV
Cav3 T inh: inhibitors of human Cav3.2 T-type calcium channel. 100,000 compounds, 4% hits. B-score at 10 µM. O95180. AID 449739. Cav3.2-expressing cells, Fluo-4 calcium fluorescence FDSS; hits give low values;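 active means single-dose well whose peak fluorescence ratio is a statistical outlier from its plate by either plate-standardised score or position-corrected B-score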
CYP2C19 inhib: human CYP2C19 inhibition; CYP2C19 Supersomes, luciferin-H EGE luminescence, 30 min; AID 778; 96,000 compounds, 21% hits; P33261; inhibition, % at 5 µM;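 active means CYP2C19 inhibition above a set limit at 5 µM in the primary screen, cut at about 50% in these data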;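 further: plate controls were negative control wells for no effect and 2.5 mM tranylcypromine positive control for full effect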
The depositor's hits bear a star; . = not tested or not shown. Rows were chosen to be rich in hits. Some 27% of all compounds tested hit in one or more screens of this group.

SMILES	CYP2C9 act	CYP2C9 inh	CYP2C19 activ	Cav3 T inh	CYP2C19 inhib
O=C1C=C(NCc2ccco2)C2(CCCCC2)O1	0.9	7	0.9	0.73	8
Cc1nc(-c2cccc(S(=O)(=O)N3CCOCC3)c2)cs1	0.3	66*	0.2	0.29	76*
Nc1ccc2nc(-c3cc(Cl)c(N)c(Cl)c3)[nH]c2c1	.	.	.	1.2	.
CC(=O)Nc1ccc(S(=O)(=O)N2CCSC2c2ccc(Cl)cc2)cc1 (stereo not given)	1.2	-19	0.9	-2	8
Cc1ccc(NC(=O)CSc2nnc(-c3ccccc3C)o2)cc1C	0.9	10	1	-0.63	-2
Cc1ccc2c(c1)N(C(=O)c1ccco1)C(C)(C)c1ssc(=S)c1-2	0.5	54*	0.7	-4.6	33
N#Cc1cccc(C(c2nnnn2Cc2ccccc2)N2CCCC2)c1 (stereo not given)	0.8	23	0.4	0.59	56*
Cn1c(SCC(=O)NC(C)(C)C)nnc1-c1cccc(NC(=O)c2ccccc2F)c1	1	2	0.9	-0.16	5
Cc1cc(NC(=O)c2cnn3c(C(F)(F)F)cc(-c4ccc(Br)cc4)nc23)no1	0.7	34	0.8	-1.9	24
CC1CCCCC1N1CN=C(Nc2nc3ccccc3s2)NC1 (stereo not given)	1.1	-12	1	0.76	5
O=C(NCc1ccccc1)C1CCCN(C(=O)Nc2ccccc2)C1 (stereo not given)	0.6	44	0.3	0.017	67*
Cc1cc(C(C)(C)C)ccc1OCCn1ccnc1	0.1	94*	0	-0.87	98*
CC(NC(=O)c1ccccc1Br)c1nnc(SCc2ccc([N+](=O)[O-])cc2)n1C (stereo not given)	1	-2	1.1	-1.3	-7
Cc1cc2ncn(-c3ncnc4sc(C)c(C)c34)c2cc1C	0.2	83*	0.1	.	91*
Cc1ccc(NC(=O)CSc2nc3ccccc3c(=O)n2CCCN2CCCCC2)cc1C	0.4	63*	0.5	-3.1	48
COc1ccc(OC)c(S(=O)(=O)N2CCC(C(=O)NCc3ccccc3)CC2)c1	3.7*	-268	0.7	1.2	25
O=C(CNC(=O)c1ccco1)OCN1C(=O)c2ccccc2C1=O	1	-4	1	-0.026	-5
Brc1ccc(-c2cn3c(n2)CCc2ccc4cccnc4c2-3)cc1	1	4	0.9	0.082	5
O=C(NCc1ccccc1)c1ccc2c(c1)OCCO2	0.7	31	0.2	-0.81	85*
Cc1ccc(S(=O)(=O)N(CC(=O)N/N=C/c2cccc3c2OCCO3)c2ccccc2F)cc1	0.1	94*	0.2	-0.068	82*
CC(c1nc2ccccc2o1)N1C(=O)c2ccccc2C1=O (stereo not given)	.	.	.	-0.16	.
COc1ccc(C(=O)N2CCN(c3cccc(Cl)c3)CC2)c(OC)c1	0.3	69*	0.1	-1.8	87*
COc1cc(C2Nn3c(nnc3-c3ccccc3OC)S2)ccc1O (stereo not given)	.	.	.	1.4	.
Cc1cc(C)nc(NC2=NCC(=O)N2c2ccc3c(c2)OCCO3)n1	1	-1	0.9	-1.1	7
CC(C)Oc1ccc(CNC(=O)CC(c2ccccc2)c2cc(Cl)ccc2O)cc1 (stereo not given)	0	96*	0.1	-3.5*	87*
SMILES	CYP2C9 act	CYP2C9 inh	CYP2C19 activ	Cav3 T inh	CYP2C19 inhib
COc1ccc(C(=O)CSc2nnc(-c3ccc(C)cc3)o2)cc1	0.5	50	0.6	0.097	44
Cn1c(CN2CCC(C(N)=O)CC2)c(C#N)c2ccccc21	.	.	.	0.38	.
COc1ccc(C2(C(=O)NCC3CCCO3)CCOCC2)cc1 (stereo not given)	1	4	0.8	0.89	18
CCOC(=O)c1cccc(NC(=O)CCS(=O)(=O)c2cccs2)c1	0.1	89*	0.3	.	72*
COc1ccc(C2C(C#N)=C(C)NC3=C2S(=O)(=O)c2ccccc23)cc1 (stereo not given)	.	.	.	-0.13	.
CC(C)CNC(=O)c1c2c(nc3ccccc13)-c1ccccc1CC2	0.5	46	0.8	-1.2	17
Cc1cccc(CN2CCN(C(=O)c3ccccc3F)CC2)c1	0.3	68*	0	-1.1	99*
NCCCC[C@H]1CNC(=S)N1CCCCC1CCCCC1	.	.	.	0.038	.
O=C(Nc1nc(-c2cc(Cl)sc2Cl)cs1)c1ccccc1	0.7	32	0.7	-3.6	26
CCn1c(SCC(=O)NCc2ccco2)nc2c(c1=O)SC(C)C2 (stereo not given)	0.7	28	1.1	-0.047	-7
CC(C)NS(=O)(=O)c1ccc2c(c1)oc(=O)n2C	.	.	.	-0.38	.

Assay outcomes from PubChem BioAssay.
